PubChem BioAssay AID1220 (Sanford-Burnham Center for Chemical Genomics, 2008)
Hit rate of the full screen: of about 190,000 compounds, about 1,300 (0.68%) were called active. This is one part of a sample in which actives are shown more often than they occur. Values without a mark were called inactive. No stated cut-off is given here; in the data, active means inhibition above about 50%; inactive means the rest.

biological target: Mannose-6-phosphate isomerase (Homo sapiens) (UniProt P34949); experiment: human PMI inhibitors, high substrate, primary screen, biochemical, fluorescence intensity, high mannose 6-phosphate (AID 1220); settings: recombinant PMI enzyme, coupled fluorescence intensity; at 20 µM; stronger effect = higher value
Sequence (P34949 whole entry, looked up): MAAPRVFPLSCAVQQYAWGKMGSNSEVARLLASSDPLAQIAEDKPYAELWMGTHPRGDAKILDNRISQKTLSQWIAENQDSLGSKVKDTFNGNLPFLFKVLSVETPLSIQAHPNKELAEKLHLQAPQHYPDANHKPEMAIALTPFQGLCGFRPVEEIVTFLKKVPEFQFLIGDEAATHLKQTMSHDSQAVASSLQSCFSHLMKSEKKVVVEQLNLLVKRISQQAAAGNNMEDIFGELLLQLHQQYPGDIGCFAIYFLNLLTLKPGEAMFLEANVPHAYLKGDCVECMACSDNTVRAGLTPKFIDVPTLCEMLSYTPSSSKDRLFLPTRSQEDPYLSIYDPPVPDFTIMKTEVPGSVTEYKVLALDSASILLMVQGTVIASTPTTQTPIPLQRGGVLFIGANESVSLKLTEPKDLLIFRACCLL

In order of falling inhibition:
1. CCOC(=O)c1c2ccc(OCC(=O)N/N=C/c3ccc(Cl)cc3)cc2n2ccccc12  48.6%
2. Cn1c2c(c(=O)n(C)c1=O)C1(C(=O)Nc3ccccc31)C(C#N)=C(N)O2 (centres undefined)  47.4%
3. COc1ccc(CCNC(=O)CS(=O)(=O)c2cn(CC(=O)N3CCCC3)c3ccccc23)cc1OC  46.9%
4. N#CC1=C(N)Oc2[nH]c(=S)[nH]c(=O)c2C12C(=O)Nc1ccccc12 (centres undefined)  46.2%
5. Cc1c(Nc2cc(N3CCCC(C)C3)c3nonc3c2[N+](=O)[O-])c(=O)n(-c2ccccc2)n1C (centres undefined)  44.3%
6. Cc1c(Nc2cc(N3CCOCC3)c3nonc3c2[N+](=O)[O-])c(=O)n(-c2ccccc2)n1C  27.1%
7. Cc1ccc(N2CCN(C(=S)c3ccc(-c4cccc([N+](=O)[O-])c4)o3)CC2)cc1  26.5%
8. O=C(/C=C/c1ccco1)Nc1nc(-c2ccccn2)cs1  25.9%
9. CN(C)c1ccc2c(=O)[nH][nH]c(=O)c2c1  24.5%
10. Cc1c(C(=O)OC2CCCC2)[nH]c2c1C(=O)CC(c1ccco1)C2 (centres undefined)  23.1%
11. CCOCCCNC(=O)c1cn(CC(C)C)c(=O)c2cc(OC)c(OC)cc12  22.8%
12. CCN(CC)C(=O)Cn1cc(S(=O)(=O)CC(=O)NCCc2ccc(OC)c(OC)c2)c2ccccc21  20.4%
13. O=[N+]([O-])c1ccccc1-c1ccc(C(=S)N2CCCC2)o1  18.9%
14. CCOC(=O)C1(C)C=C(Nc2ccc(OC)cc2)C(=O)N1c1ccc(OC)cc1 (centres undefined)  18%
15. Cc1cc([N+](=O)[O-])cc2c1NC(=O)C2(O)N1CCOCC1 (centres undefined)  16.7%
16. COc1ccc2nc(NC(=O)Nc3ccccc3)sc2c1  15.5%
17. Cc1nc(SCC(=O)c2ccc(F)cc2)n[nH]1  12.9%
18. COc1ccc(NC(=O)c2sccc2C)cn1  12.5%
19. CC(C)CNC(=S)N(Cc1ccco1)Cc1cc2cc3c(cc2[nH]c1=O)OCCO3  12.4%
20. CC(C)(C)NC(=O)NC(=O)COC(=O)c1cccc(F)c1  10.3%
21. CN(C)c1nc(OCCOC(=O)c2ccccc2)nc(N(C)C)n1  10%
22. CC1=C(C)CC(C(=O)N2CCN(Cc3ccccc3)CC2)C(C(=O)O)C1 (centres undefined)  9.2%
23. Cc1ccc(S(=O)(=O)Oc2ccc(C)cc2/C=N/N=C2\NC(=O)C(C)S2)cc1 (centres undefined)  8.8%
24. c1ccc2c(NCCCN3CCOCC3)c3ccccc3nc2c1  8.7%
25. COc1ccc(NC(=O)c2cc(OC)c(OC)c(OC)c2)cn1  8.4%
26. Cc1ccc(/C=N/NC(=O)CNC(=O)COc2ccccc2)cc1  8.2%
27. CCOC(=O)C(C)Oc1cccc2c(=O)n(CC(=O)Nc3ccc(OCC)cc3)ccc12 (centres undefined)  7.6%
28. CCCC(=O)Nc1nc2ccc(OC)cc2s1  7.2%
29. COc1cc(=O)n(C)c2cc(N(C)C)ccc12  6.9%
30. CCOC(=O)C1C(c2ccccc2)N(C)OC1(O)C(F)(F)F (centres undefined)  6.7%
31. c1ccc(CCNc2ncnc3ccccc23)cc1  6.3%
32. Cc1c(NC(=O)CN2c3cccc4cccc(c34)S2(=O)=O)c(=O)n(-c2ccccc2)n1C  5%
33. CCNC(=S)N(Cc1ccco1)Cc1cc2cc3c(cc2[nH]c1=O)OCCO3  4.6%
34. CCN1C(=O)C(F)(CC)C(=O)c2ccccc21 (centres undefined)  4.2%
35. CN1CCOCCOCCN(C)C(=O)N2CCOCCOCCN(CCOCC2)C1=O  3%
36. CNC(=O)c1[nH]cnc1C(=O)N[C@@H](Cc1ccccc1)C(=O)OC(C)(C)C  2.7%
37. COc1cc(SC)ccc1C(=O)Nc1ccc(Cl)cn1  2.4%
38. Cc1ccc(OCC(=O)N/N=C\c2cn(Cc3ccccc3)c3ccccc23)cc1C  2.4%
39. CC(=O)Nc1ccc(S(=O)(=O)Nc2nc3ccccc3nc2N2CCCCCC2)cc1  2.2%
40. NC(=O)C1CCN(C(=O)CSc2nc3ccccc3[nH]2)CC1  2.1%
41. Cn1c(-c2ccccc2)cc(=O)c2ccccc21  2%
42. COc1cc(CNCCO)cc(Br)c1OCc1ccccc1  1.8%
43. O=C1CN(C(=O)COC(=O)/C=C/c2ccco2)c2ccccc2N1  1.6%
44. Cc1ccc(/C=C/C(=O)N2CC(=O)Nc3ccccc32)o1  1.3%
45. Cc1ccccc1-n1c(=O)c2ccccc2n2cnnc12  1.1%
46. CNc1oc(-c2ccc(Cl)cc2)nc1C#N  0.9%
47. Cn1ccc(C(=O)OCC(=O)Nc2cccc3ccccc23)n1  0.8%
48. CC(CCc1ccccc1)NC(=O)C(=O)N1CCOCC1 (centres undefined)  0.1%
49. Cc1cccc(OCC(=O)N/N=C\c2cn(C)c3ccccc23)c1  -0.8%
50. Cc1ccc(C(=O)CSc2n[nH]c(C)n2)cc1  -0.9%
51. Cc1cc(S(=O)(=O)N(Cc2ccc(C(C)C)cc2)CC2CCCO2)ccc1-n1cnnn1 (centres undefined)  -1%
52. CC(=O)N1CCC2(CC1)CC(=O)c1cc(OCC(=O)N3CCOCC3)ccc1O2  -1.2%
53. CC1CCN(C2(O)C(=O)Nc3ccc(Br)cc32)CC1 (centres undefined)  -1.3%
54. O=c1ccnc(NCCc2ccccc2)[nH]1  -1.8%
55. CC(=Nc1ccccc1)C1=C(O)CSC1=O  -2.7%
56. COc1ccc(-c2nnc3ccc(SCC(=O)N4CCOCC4)nn23)cc1  -2.8%
57. CC(=O)Nc1ccc(C(=O)n2nc(C)cc2C)cc1  -3.3%
58. O=C(NCCN1CCOCC1)c1ccc2ccccc2c1  -3.6%
59. Cc1cc(C)n2c(SCc3ccc(Cl)cc3Cl)nnc2n1  -3.9%
60. CCN(Cc1cc(=O)n2ccsc2n1)Cc1nc2ccccc2c(=O)[nH]1  -3.9%
61. COc1ccc(C2C(C(C)=O)=C(O)C(=O)N2CCCn2ccnc2)cc1 (centres undefined)  -4%
62. Cc1ccccc1N1CC(=O)N(c2ccccc2C)CC1=O  -4.3%
63. O=[N+]([O-])c1ccc2cn(-c3ccccc3)nc2c1  -4.3%
64. CC1(O)C(=O)c2ccccc2N(c2ccccc2)C1=O (centres undefined)  -4.8%
65. CCOC(=O)c1sc(-c2ccc(OC)cc2)cc1NC(C)=O  -4.9%
66. CCOC(=O)C1(C)C=C(Nc2ccc(C)cc2)C(=O)N1c1ccc(C)cc1 (centres undefined)  -5.2%
67. O=C(NNC(=O)C1CC(c2cccnc2)=NO1)Nc1ccccc1F (centres undefined)  -6.2%
68. COc1ccc(/C=N/NC(=O)c2cccc(NC(C)=O)c2)c(C(=O)O)c1OC  -6.4%
69. COc1cccc(CN(C)C(=O)c2cccnc2SC)c1OC  -6.5%
70. O=[N+]([O-])c1ccc2c(c1)ncn2-c1ccccc1  -7.7%
71. Cc1cc(=O)n(C)c2ccccc12  -8.5%
72. CC(=Nc1ccccc1C)C1=C(O)CSC1=O  -8.7%
73. Cc1nc([N+](=O)[O-])c(C(=O)OCc2ccccc2Br)n1C  -9.7%
74. O=C(c1ccccc1)N(Cc1cccnc1)C1(C(=O)Nc2ccccc2)CCCCC1  -14%
75. Cc1cc(C)nc(N/N=C/c2cccc3ccccc23)n1  -14.6%
76. CC1=C(C)C(=O)C(N2CCOCC2)=CC1=O  -17.5%
77. CN(Cc1cc(=O)n2ccsc2n1)c1ccccc1  -17.6%
78. Cn1c(-c2ccccc2)c(C(=O)CCl)c2ccccc21  -33.5%
79. COc1ccc(C(=O)N/N=C/c2c(CO)cnc(C)c2O)cc1  -36.3%

For `c1ccc2cc3c(NCCN4CCOCC4)ccnc3cc2c1`, the inhibition was 57% (active).
In the case of `c1ccc(CCNc2ccnc3cc4ccccc4cc23)cc1`, the inhibition is reported as 63.5% (active).
For `CN(C)c1ccc2c(O)cc(=O)n(C)c2c1`, the inhibition was 56.1% (active).
With `CNC(=S)N(Cc1ccco1)Cc1cc2cc3c(cc2[nH]c1=O)OCCO3` the inhibition was 52.2% (active).
With `CC(C)(C)C1=CC(=O)C(N2CCOCC2)=CC1=O` the inhibition was 65.3% (active).
With `COc1ccccc1N=C(C)C1=C(O)CSC1=O` the inhibition was 54.1% (active).
With `CCN(Cc1cc(=O)n2ccsc2n1)c1cccc2ccccc12` the inhibition was 67.3% (active).
For `COc1ccc(NC(=O)c2cc(Br)c(Br)s2)cn1`, the inhibition was 53.2% (active).
In the case of `Cc1ccc(/C=C/C(=O)OCC(=O)N2CC(=O)Nc3ccccc32)o1`, the inhibition is reported as 55.2% (active).
`Cc1cccc(N2CCN(C(=S)c3ccc(-c4ccccc4[N+](=O)[O-])o3)CC2)c1` was tested, and the inhibition was 57.3% (active).
For `CN1C(=O)C(Cl)(Cl)C(=O)c2ccccc21`, the inhibition was 68.4% (active).
`Cc1nc(SCC(=O)c2ccccc2)n[nH]1` was tested, and the inhibition was 51.2% (active).
In the case of `COc1ccc(CCNC(=O)CS(=O)(=O)c2cn(CC(=O)N3CCOCC3)c3ccccc23)cc1OC`, the inhibition is reported as 51.4% (active).
With `O=C1Nc2c(Br)cc(Br)cc2C1(O)N1CCOCC1` (centres undefined) the inhibition was 55.6% (active).
With `CCOC(=O)C1(C)C=C(Nc2ccc(O)cc2)C(=O)N1c1ccc(O)cc1` (centres undefined) the inhibition was 58.5% (active).
`CCOC(=O)c1c2ccc(OCC(=O)N/N=C/c3ccccc3C(F)(F)F)cc2n2ccccc12` was tested, and the inhibition was 64.2% (active).
With `Cn1c2c(c(=O)n(C)c1=O)[C@@]1(C(=O)Nc3ccccc31)C(C#N)=C(N)O2` the inhibition was 54.6% (active).
`Cc1c(Nc2cc(N3CCCCCC3)c3nonc3c2[N+](=O)[O-])c(=O)n(-c2ccccc2)n1C` was tested, and the inhibition was 51.5% (active).
With `COc1ccc2nc(NC(=O)Nc3cccc4ccccc34)sc2c1` the inhibition was 58.6% (active).
With `Cn1c2ccccc2c(=O)n2c(=O)c3ccccc3cc12` the inhibition was 54.4% (active).
